Source: PubChem BioAssay
The list is not random: actives were taken first. Their share in the collection is about 6.5%.
Vaccinia mCherry: inhibitors of vaccinia virus infection (mCherry reporter signal); Vaccinia virus mCherry reporter infection, fluorescence; Potency, µM (doses to about 36.5 µM), for the others: top-dose activity change, negative = inhibition, actives largely listed as inhibitors; 310,000 tested, 0.63% active; AID 720579; calls by dose curve; tested in A549 cells; also: potency is read from the fitted curve at half-maximal effect; nearly all actives have a fitted effect of over 35% in size
FMDV inh: blocks foot and mouth disease virus; FMDV antiviral cell-based qHTS; Potency, µM (top dose mostly 57.9 µM), inactives show at the highest dose activity change, negative = inhibition, actives largely listed as inhibitors; 410,000 tested, 1.2% active; AID 1159524; calls by dose curve; tested in HEK293T cells; also: read-out not given here; potency is read from the fitted curve at half-maximal effect; nearly all actives have a fitted effect of over 45% in size
LASV entry inh: blocks Lassa virus binding to or entry into cells; Lassa virus pseudotype entry inhibition, cell reporter; Potency, µM (series often up to 37.9 µM), without a hit: top-dose activity change, negative = inhibition, hits mostly inhibitors; 300,000 tested, 1.2% active; AID 540256; calls by dose curve; tested in HEK293 cells; also: potency is read from the fitted curve at half-maximal effect; nearly all actives have a fitted effect of over 50% in size
HCMV inh: blocks human cytomegalovirus replication; HFF cells, HCMV-luciferase reporter, 72 h; active compounds read low; activity change, negative = inhibition, % at 57.5 µM; 410,000 tested, 4.5% active; AID 1259415; in the data active = activity change below about -60%; inconclusive = no clear call, values can overlap the other calls; inactive = above about -39%
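Human foreskin fibroblasts infected with luciferase-reporter HCMV at MOI 1 PFU/cell, compounds at two doses. Luciferase measured 72 h post infection; normalized to buffer-only basal and Salinomycin (10uM) controls.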
Vaccinia Venus: inhibitors of vaccinia virus (Venus reporter) | Potency, µM (doses to about 36.5 µM), inactives show at the top dose activity change, negative = inhibition, most hits filed as inhibitors | 330,000 tested, 0.46% active | Vaccinia virus Venus reporter expression, fluorescence; calls by dose curve; tested in A549 cells; also: potency is read from the fitted curve at half-maximal effect; nearly all actives have a fitted effect of over 30% in size
Marburg entry inh: Marburg virus entry inhibition; Marburg virus pseudotyped entry inhibition, cell reporter; 300,000 tested, 1.8% active; Potency, µM (series often up to 37.8 µM), without a hit: top-dose activity change, negative = inhibition, usual class: inhibitors; AID 540276; calls by dose curve; tested in HEK293 cells; also: potency is read from the fitted curve at half-maximal effect
An asterisk follows results filed as active; i = inactive; ? = inconclusive; . = no result given; [ ] = another dose, or the depositor's remark. % is scaled to controls: 0 for no effect and ±100 for the full control effect.

SMILES | Vaccinia mCherry | FMDV inh | LASV entry inh | HCMV inh | Vaccinia Venus | Marburg entry inh
C=CCn1c(=O)c2c(nc(Br)n2Cc2ccccc2Cl)n(C)c1=O | ? | ? | ? | -73* | -29% | -21%
CCC1(C2CCN(Cc3ccc(OC)cc3)CC2)NC(=O)N(CC2COc3ccccc3O2)C1=O (centres undefined) | -9% | -22% | . | . | -5% | .
Cc1cccc2cc(/C=N/NC(=O)[C@H]3C[C@@H]3c3ccccc3)c(Cl)nc12 | -15% | 0% | ? | -29 | -21% | 8%[46.1 µM]
Cc1cc(C)c(S(=O)(=O)NCCCn2ccnc2)cc1C | -19% | 88% | ? | -13 | -12% | 3.5µM*
c1ccc2c(CCNc3ncnc4nc[nH]c34)cccc2c1 | . | 32µM* | 1% | -35 | . | ?
Cc1cc(C)c2nc(Nc3nc(-c4ccccc4)cc(=O)[nH]3)nc(C)c2c1 | -2% | -20% | . | -9 | -7% | .
O=C(CCNS(=O)(=O)c1ccccc1)N1CCN(C(c2ccccc2)c2ccccc2)CC1 | . | . | . | -11 | . | .
COC(=O)/C=C/c1ccccc1S(=O)(=O)NC(C)C | i | . | . | . | -8% | .
OCc1cnc(SCc2ccccc2)n1Cc1ccccc1 | -6% | -20% | 7%[46.1 µM] | -64* | -15% | -6%[46.1 µM]
O=[N+]([O-])/C(C(=C(Cl)Cl)N1CCOCC1)=C1\NCCO1 | 16µM* | 5% | 19% | 13 | 10µM* | -13%
COc1ccccc1-c1cc(C(F)(F)F)nc(S(=O)(=O)CCCC(=O)Nc2cc(C)on2)n1 | -23% | 13µM* | -3% | -96* | ? | ?
Cc1ccc(NC(=O)CSc2n[nH]c(-c3ccccn3)n2)cc1 | 10µM* | 0% | ? | -12 | ? | 4.5µM*
Cc1ccoc1C(=O)Nc1ccc2ccccc2c1 | -24% | ? | 10µM* | 43 | -23% | ?
Cc1nc(N)nc(N)c1-c1ccc(Cl)c(Cl)c1 | 1µM* | -23% | 1µM* | -98* | 1µM* | ?
COc1ccc(Nc2c3c(nc4ccccc24)CCC3)cc1 | ? | ? | ? | -94* | ? | 8.9µM*
CC(=O)c1ccccc1OCC(O)CN1CCN(CCN2C(=O)c3cccc4cccc(c34)C2=O)CC1 (centres undefined) | -21% | 28µM* | ? | -65* | ? | ?
O=C(C1CCN(CC2CC=CCC2)CC1)N(CCc1ccccc1)Cc1ccccc1 (centres undefined) | -10% | -4% | ? | -19 | 1% | ?
Cc1ccc2nc(-c3ccc(NS(C)(=O)=O)cc3)cc(-c3ccccc3)c2c1 | . | -27% | -18% | -10 | . | -15%
Cn1ncc(S(=O)(=O)Cc2ccccc2)c(Br)c1=O | . | . | 9.2µM* | . | . | -18%
CSc1nc(SCCN(C)C)c2c3c(sc2n1)COC(C)(C)C3 | i | -6% | ? | 7 | -7% | ?
Cc1ccc(NC(=O)CCCSc2ccccc2)cc1S(=O)(=O)N1CCOCC1 | ? | 28µM* | ? | -6 | -20% | ?
OC[C@@H]1NC[C@@H](O)[C@@H](O)[C@H]1O | . | . | . | . | . | 7%
CCOC(=O)C1CCCN(C(=O)Cn2ncc3c(C)n(Cc4ccc(Cl)cc4)c(C)c3c2=O)C1 (centres undefined) | -6% | 18µM* | -2%[46.1 µM] | -9 | -16% | 3%[46.1 µM]
Cc1[nH]c2ccccc2c1C(=O)CSc1nc2cc(S(=O)(=O)N3CCCCC3)ccc2o1 | . | -27% | ? | -39 | . | 7.3µM*
Cc1cccc(Cn2nnc3c2C(=O)c2ccccc2C3=O)c1 | . | ? | ? | -100* | . | ?
SMILES | Vaccinia mCherry | FMDV inh | LASV entry inh | HCMV inh | Vaccinia Venus | Marburg entry inh
Cc1cnc(NC(=O)c2nn(C)cc2[N+](=O)[O-])s1 | -19% | -13% | 2%[46.1 µM] | -99* | -29% | 2%[46.1 µM]
COC(=O)C[N+](C)(C)CC#Cc1ccccc1 | i | -16% | 5.2µM* | -9 | -16% | 2%
Cc1ccc(NC(=O)C(OC(=O)c2ccc(O)cc2)c2ccccc2)cc1Cl (centres undefined) | . | 9% | ? | 58 | . | -18%
CC1CC(=O)N(CC(=O)Nc2ccccc2F)c2ccccc2S1(=O)=O (centres undefined) | . | 3% | . | -1 | . | .
O=C(O)COc1ccccc1C(Nc1cccnc1)c1cc(Cl)c2cccnc2c1O (centres undefined) | -2% | -6% | 27%[46.1 µM] | . | -2% | 17%[46.1 µM]
COC(=O)CC=C1c2ccccc2[C@@H](OC)[C@@H]1C | . | . | ? | . | . | 16%[14.2 µM]
COc1cccc(CN2CCN3C=C(C(=O)NC4CCc5ccccc54)OC3=NC2=O)c1 (centres undefined) | . | . | . | 13 | . | .
COCCN(CC(=O)NC1CCCCC1)C(=O)/C=C/C(=O)c1ccc(OC)cc1O | 1% | 3.2µM* | 13µM* | -112* | 1% | 11µM*
O=C(CNc1cccc(C(F)(F)F)c1)N/N=C/c1cccc(Br)c1 | -24% | -1% | ? | -73* | ? | ?
O=C(COC(=O)[C@H](Cc1c[nH]c2ccccc12)NC(=O)c1ccc(Cl)cc1)Nc1ccc2c(c1)OCO2 | . | 48% | 22% | 51 | . | -7%
